This is an account of results in PubChem BioAssay (NCI).

Test systems include DU-145 prostate; K-562 leukemia; MALME-3M melanoma; MDA-MB-231 breast; RXF 393 renal; SF-268 CNS; SF-295 CNS; SF-539 CNS; UACC-257 melanoma; M14 melanoma; HCT-15 colon; HT29 colon; SNB-75 CNS; U251 CNS; PC-3 prostate; SK-MEL-5 melanoma; UACC-62 melanoma; LOX IMVI melanoma; SK-MEL-28 melanoma.
What all share (experiment): NCI-60 one-dose screen, 48 h (100 = growth as untreated, 0 = no growth, -100 = all killed)
What all share (conditions): 10 µM unless noted

Compounds without any hit were thinned out: in the full panel of roughly 83,000, 20% have a hit.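 96-well plates, one dose, 48 hours. Percent growth reported; active if below 10.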 Values without a mark were called inactive. The source made the active and inactive calls.

`CCN(CC)Cc1cc(Nc2c3ccccc3nc3cc(Cl)ccc23)ccc1O`: the growth in the experiment with DU-145 prostate is -16.2% (active); with K-562 leukemia, -40.8% (active); in the experiment with MALME-3M melanoma it was -91.4% (active); in the experiment with MDA-MB-231 breast it was -65.2% (active); in the experiment on RXF 393 renal, -91.4% (active); with SF-268 CNS, -76.9% (active). The growth was -38.3% (active) in the experiment with SF-295 CNS; -100% (active) in the experiment on SF-539 CNS; -94.8% (active) in the experiment on UACC-257 melanoma; -99.6% (active) with M14 melanoma; -28.6% (active) in the experiment with HCT-15 colon; -38.3% (active) with HT29 colon. Moreover, the growth in the experiment on SNB-75 CNS is -100% (active); in the experiment with U251 CNS it was -51.6% (active); in the experiment on PC-3 prostate, -41.5% (active); in the experiment with SK-MEL-5 melanoma it was -100% (active); in the experiment with UACC-62 melanoma, -97.2% (active); with LOX IMVI melanoma, -86.5% (active). In addition, the growth with SK-MEL-28 melanoma was -79.3% (active).

Regarding `C=C1CC[C@@H]2[C@](C)(COC(C)=O)[C@H](OC(C)=O)CC[C@@]2(C)[C@@H]1CC(NCc1ccc(F)cc1)C1=CCOC1=O` (some centres not stated), the growth in the experiment on DU-145 prostate was 69.8%; in the experiment with K-562 leukemia, 18.8%; with MALME-3M melanoma it was 65.1%; in the experiment on MDA-MB-231 breast, 60.9%; with RXF 393 renal, 80.6%; in the experiment on SF-268 CNS, 62.6%. For the same compound, the growth was 96.1% in the experiment on SF-295 CNS; 64.4% in the experiment on SF-539 CNS; 45.8% in the experiment with UACC-257 melanoma; 37.3% in the experiment with M14 melanoma; 37% in the experiment on HCT-15 colon; 21.3% in the experiment with HT29 colon. For the same compound, the growth in the experiment with SNB-75 CNS is 58.1%; in the experiment on U251 CNS, 48%; in the experiment on PC-3 prostate, 20.8%; with SK-MEL-5 melanoma it was 11.8%; with UACC-62 melanoma, 32.2%; in the experiment on LOX IMVI melanoma, 9.33% (active). Further, the growth with SK-MEL-28 melanoma is 77.8%.

With `c1ccc(Sc2ncnc3ccccc23)cc1`, the growth was 89.3% in the experiment on DU-145 prostate; 71.4% in the experiment on K-562 leukemia; 64.1% in the experiment on MALME-3M melanoma; 93% in the experiment with MDA-MB-231 breast; 83.1% in the experiment with RXF 393 renal; 70% in the experiment with SF-268 CNS. Moreover, the growth is 93.7% in the experiment on SF-295 CNS; 89% with SF-539 CNS; 70.5% in the experiment on UACC-257 melanoma; 71% with M14 melanoma; 75.2% in the experiment with HCT-15 colon; 88.2% with HT29 colon. Moreover, the growth with SNB-75 CNS is 73.2%; in the experiment with U251 CNS it was 87.2%; in the experiment on PC-3 prostate it was 83.5%; with SK-MEL-5 melanoma, 66.1%; in the experiment on UACC-62 melanoma it was 66.2%; in the experiment on LOX IMVI melanoma, 67.5%. Moreover, the growth in the experiment on SK-MEL-28 melanoma was 85.5%.

For `CC(C)n1cc2c(N)ncnc2n1`, the growth in the experiment on DU-145 prostate is 128%; in the experiment with K-562 leukemia, 98.5%; in the experiment on MALME-3M melanoma, 86.3%; with MDA-MB-231 breast, 109%; with RXF 393 renal, 115%; with SF-268 CNS, 106%. The growth in the experiment on SF-295 CNS is 102%; with SF-539 CNS, 105%; in the experiment on UACC-257 melanoma, 121%; in the experiment with M14 melanoma, 107%; with HCT-15 colon, 106%; with HT29 colon, 101%. In addition, the growth with SNB-75 CNS is 81.6%; in the experiment on U251 CNS, 106%; with PC-3 prostate it was 106%; in the experiment on SK-MEL-5 melanoma, 108%; in the experiment with UACC-62 melanoma it was 92.9%; in the experiment with LOX IMVI melanoma, 108%. Further, the growth in the experiment on SK-MEL-28 melanoma was 152%.

As for `CCN(CC)CC(O)c1cc(-c2ccc(Cl)cc2)nc2c(C)c(Cl)ccc12` (configuration not stated), the growth in the experiment with DU-145 prostate is -71.1% (active); in the experiment with K-562 leukemia it was -75.3% (active); with MALME-3M melanoma, -64% (active); in the experiment on MDA-MB-231 breast, -82.2% (active); in the experiment on RXF 393 renal, -86.4% (active); in the experiment with SF-268 CNS it was -29.5% (active). Besides, the growth with SF-295 CNS was -76.8% (active); in the experiment on SF-539 CNS it was -98.6% (active); in the experiment with UACC-257 melanoma, -80.8% (active); in the experiment on M14 melanoma, -98.5% (active); with HCT-15 colon it was -86.9% (active); with HT29 colon, -100% (active). For the same compound, the growth with SNB-75 CNS was -39.7% (active); in the experiment with U251 CNS it was -93.5% (active); in the experiment with PC-3 prostate, -68.4% (active); in the experiment with SK-MEL-5 melanoma, -96.6% (active); with UACC-62 melanoma, -92.3% (active); in the experiment on LOX IMVI melanoma, -94.7% (active). For the same compound, the growth in the experiment with SK-MEL-28 melanoma is -85.5% (active).

As for `O=C1/C(=C\c2cn(C(=O)c3ccc(Cl)cc3)c3ccccc23)c2ccccc2N1c1c(Cl)cccc1Cl`, the growth was 120% in the experiment with DU-145 prostate; 115% in the experiment on K-562 leukemia; 106% in the experiment with MALME-3M melanoma; 103% in the experiment on MDA-MB-231 breast; 151% with RXF 393 renal; 99.9% with SF-268 CNS. Besides, the growth in the experiment on SF-295 CNS was 127%; in the experiment with SF-539 CNS, 104%; in the experiment with UACC-257 melanoma it was 123%; in the experiment with M14 melanoma, 104%; in the experiment with HCT-15 colon, 66.3%; in the experiment on HT29 colon, 103%. Also, the growth with SNB-75 CNS was 82.3%; in the experiment on U251 CNS, 88.4%; in the experiment with PC-3 prostate it was 71.9%; in the experiment with SK-MEL-5 melanoma, 107%; in the experiment with UACC-62 melanoma it was 95.4%; in the experiment on LOX IMVI melanoma it was 97.7%. Further, in the experiment on SK-MEL-28 melanoma, the growth was 113%.

Consider `O=C(Nc1ccc(CN2CCOCC2)cc1)c1[nH]ncc1Nc1ncnc2sccc12`, for which the growth is 5.47% (active) with DU-145 prostate; 4.04% (active) in the experiment with K-562 leukemia; 8.16% (active) in the experiment on MALME-3M melanoma; 15.8% in the experiment on MDA-MB-231 breast; -43% (active) with RXF 393 renal; 1.23% (active) in the experiment with SF-268 CNS. Besides, the growth with SF-295 CNS was 17.8%; with SF-539 CNS, -34.1% (active); with UACC-257 melanoma, 19.9%; with M14 melanoma, 14.4%; in the experiment with HCT-15 colon, 5.47% (active); in the experiment with HT29 colon, 9.37% (active). The growth in the experiment on SNB-75 CNS is -24.7% (active); with U251 CNS, 13.8%; in the experiment on PC-3 prostate, 11%; in the experiment on SK-MEL-5 melanoma, -16.5% (active); in the experiment with UACC-62 melanoma, 10.1%; in the experiment on LOX IMVI melanoma it was -14.4% (active). Also, the growth in the experiment on SK-MEL-28 melanoma is 7.07% (active).

With `CCNS(=O)(=O)c1ncnc2nc[nH]c12`, the growth is 102% with DU-145 prostate; 109% with K-562 leukemia; 116% in the experiment on MALME-3M melanoma; 119% in the experiment on MDA-MB-231 breast; 122% in the experiment on RXF 393 renal; 132% in the experiment on SF-268 CNS. Moreover, the growth with SF-295 CNS was 109%; in the experiment on SF-539 CNS, 95.9%; in the experiment with UACC-257 melanoma, 126%; in the experiment with M14 melanoma, 119%; in the experiment on HCT-15 colon, 94.3%; in the experiment on HT29 colon it was 114%. Moreover, the growth in the experiment with SNB-75 CNS was 122%; in the experiment with U251 CNS it was -14% (active); in the experiment with PC-3 prostate, 85.2%; with SK-MEL-5 melanoma, 113%; with UACC-62 melanoma it was 94.7%; with LOX IMVI melanoma, 22%. Further, the growth in the experiment on SK-MEL-28 melanoma was 143%.
